Source: PubChem BioAssay (several laboratories)
Rows were chosen to be rich in hits. Some 2.6% of all compounds tested hit in one or more screens of this group.
Rce1 inhib: yeast Rce1p protease inhibitors, primary screen, biochemical, fluorescence, cell-free homogeneous | calls only | CAAX prenyl protease 2 (Saccharomyces cerevisiae (strain ATCC 204508 / S288c)), Q03530 | yeast membranes, quenched prenylated peptide cleavage fluorescence | 290,000 tested, 0.27% active;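 active = fall in fluorescence gain of 50% or more versus controls, with final raw signal at or below 3038400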;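 also: plate controls were neutral control wells for no effect and wells lacking membranes for full effect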
Target sequence (Q03530 whole entry, looked up): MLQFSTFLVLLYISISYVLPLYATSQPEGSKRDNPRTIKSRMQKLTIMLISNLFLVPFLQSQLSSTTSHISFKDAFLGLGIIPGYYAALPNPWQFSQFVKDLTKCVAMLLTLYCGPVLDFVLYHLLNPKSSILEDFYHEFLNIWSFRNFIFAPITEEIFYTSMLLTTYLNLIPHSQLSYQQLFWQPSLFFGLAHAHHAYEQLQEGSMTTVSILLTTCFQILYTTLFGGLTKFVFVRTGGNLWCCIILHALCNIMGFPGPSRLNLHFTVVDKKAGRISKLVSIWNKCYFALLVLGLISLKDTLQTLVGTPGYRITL
M18AAP inhibitor: PfM18AAP inhibitors, malaria aminopeptidase, primary screen, biochemical, QFRET, recombinant enzyme | H-Glu-NHMec fluorogenic cleavage | inhibition, % at 7.35 µM | 290,000 tested, 1.2% active | AID 1822, 2009;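 active = inhibition above the campaign mean inhibition over all tested compounds plus 3 SD, cut at about 28% in these data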;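 also: 0% = plate median of test compound wells and 100% = 2 mM ZnCl2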
Platelet DG rel: inhibitors of platelet dense granule secretion, primary screen, cell-based, MLPCN, human platelets; AID 1663, 2009; 300,000 tested, 0.22% active; human platelet-rich plasma, SFLLRN dense granule ATP release, luminescence; inhibition, %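 (compounds screened at 7.5 µM in platelet-rich plasma)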;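 active = mean replicate score, as percent of positive control, at or above 50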
Exocytosis inh: LAMP-1 surface exposure blockers, TALL-104 cells – cell-based, flow cytometry, MLPCN library, primary screen; TALL-104 LAMP-1 surface exposure; cells stimulated with thapsigargin and PMA; inhibition, % at 10 µM; 360,000 tested, 0.66% active; AID 651702, 2012;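 active = inhibition above about 55%, limit read from the data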
ABHD5-PLIN5 inh: ABHD5-PLIN5 interaction inhibitors, primary screen, cell lysate, split luciferase complementation, luminescence; Split G. princeps luciferase complementation, 4 h; 360,000 tested, 0.78% active; Perilipin-5 (Homo sapiens) + 1-acylglycerol-3-phosphate O-acyltransferase ABHD5 (Homo …; inhibition, % at 4 µM; AID 602281, 2012;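 active = inhibition above the mean inhibition across every tested compound plus 3 SD, cut at about 22% in these data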;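 also: 0% = DMSO only wells and the 100% control is not disclosed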
Starred values were filed as active, the others as inactive; i = inactive; x = no result given; + = active, no number; ! = repeats disagree.

SMILES	Rce1 inhib	M18AAP inhibitor	Platelet DG rel	Exocytosis inh	ABHD5-PLIN5 inh
COc1ccc(-n2c(O)c(C=NCCN(C)C)c(=O)[nH]c2=O)cc1	i	-4	7	2	-2
CCCCn1c(=O)c(C(=O)Nc2ccccc2S(N)(=O)=O)c(O)c2ccccc21	i	-2	10	1	6
CC(C)OC(=O)Nc1ccc(N=C(N)N[N+](=O)[O-])cc1	i	-12	-1	0	3
Oc1ccc(C[C@H]2NCCc3cc(O)c(O)cc32)cc1O	i	82*	4	2	8
COc1ccc(C2NCc3ccc4c(c3-n3cccc32)OCO4)cc1O (stereo not drawn)	i	-8	15	x	x
Cc1nnc2ccc(-c3cccc(C(F)(F)F)c3)nn12	i	x	-3	-5	-4
O=C(Cn1cc(C=C2C(=O)NC(=O)NC2=O)c2ccccc21)NCC1CCCO1 (stereo not drawn)	i	32*	0	-16	19
C=CC[N+]1(C)CC[C@]23c4c5ccc(O)c4O[C@H]2C(=O)CC[C@@]3(O)[C@H]1C5 (stereo partly drawn)	+	x	-2	-3	4
COc1ccc(N2C(=O)CC(=O)NC2=O)cc1	i	5	-1	-3	22*
Cc1cccc(-n2c(O)c(/C=N/NC(=O)c3ccncc3)c(=O)[nH]c2=O)c1	i	1	-3	-3	1
CCOc1cc2c(cc1OCC)-n1cccc1C(c1ccc(F)cc1)NC2 (stereo not drawn)	i	-2	-3	26	7
O=C1/C(=C\c2ccc(Cl)c(Cl)c2)N2CCC1CC2	i	0	3	94*	4
COC1C(O)C(C)OC(OC2CCC3(C)C(CCC4C3C(O)CC3(C)C(C5=CC(=O)OC5)CCC43O)C2)C1O (stereo not drawn)	x	x	x	-4	22*
O=C1C(=O)c2ccccc2-c2ccccc21	i	21	1	85*	13
CC(C)CCNC(=O)c1c(N)n(Cc2ccc3c(c2)OCO3)c2nc3ccccc3nc12	i	-2	6	56*	-13
Cc1cccc(N2C(=O)NC(=O)/C(=C/c3ccc([N+](=O)[O-])o3)C2=O)c1	x	11	x	x	x
CN1CCCCC1c1ccc(-c2cccnc2)nc1 (stereo not drawn)	i	2	2	2	4
Cc1ccc(N2C(=O)NC(=O)/C(=C\C=C\c3ccco3)C2=O)cc1C	i	12	1	59*	15
Cc1cc(N(CCCl)CCCl)ccc1/C=N/NC(=O)c1ccco1	i	4	-5	-1	-1
Cn1c(O)c(C=NCCCN2CCCC2=O)c(=O)n(C)c1=O	i	0	7	11	1
COc1ccc(Cn2c(N)c(C(=O)NCc3ccco3)c3nc4ccccc4nc32)cc1OC	x	19	x	2	5
COC(=O)c1cccc(N=Cc2c(O)n(Cc3ccc(F)cc3)c(=O)[nH]c2=O)c1	i	-2	-8	-2	0
O=C(O)CCn1cc(C=C2C(=O)NC(=O)NC2=O)c(-c2cc3ccccc3oc2=O)n1	i	8	-1	-3	22*
CC1(C)CC(N(CCc2ccccc2)Cc2ccccc2)CCO1 (stereo not drawn)	i	1	-5	-3	-2
CCOc1ccc(NC(=O)c2c(O)[nH]c(=O)[nH]c2=O)cc1	i	x	56*	0	-3
SMILES	Rce1 inhib	M18AAP inhibitor	Platelet DG rel	Exocytosis inh	ABHD5-PLIN5 inh
Cc1ccc(/C=C2\C(=O)NC(=O)N(CCc3ccc(F)cc3)C2=O)s1	x	4	7	92*	-3
c1cncc(C2Nc3cccc4cccc(c34)N2)c1	i	35*!	7	8	-8
Cc1ccc(N2C(=O)NC(=O)/C(=C\c3ccoc3)C2=O)cc1	i	6	6	2	8
CC1(C)N(O)C2CCCCC2N1O (stereo not drawn)	i	-4	-39	0	0
CC(=O)OC1CCC2(C)C3CCC4(C)C(OC(C)=O)CCC4C3C(C)C2(O)C1 (stereo not drawn)	x	x	x	-4	-2
CN(C)CC1CSCCC1(O)c1ccccc1 (stereo not drawn)	x	2	1	-3	-3
CCOC(=O)C1(CCOc2ccccc2)CCN(Cc2cccc(O)c2)CC1	i	4	-1	90*	-3
CC(N)Cc1ccccc1Sc1ccc(O)cc1 (stereo not drawn)	i	-12	76*	x	x
COc1ccc(-[n+]2c(-c3ccccc3)cc(-c3ccc(C)cc3)cc2-c2ccccc2)cc1	i	2	-4	74*	17
O=C1NC(=O)C(=Cc2ccc(OCCOc3ccc([N+](=O)[O-])cc3)cc2)C(=O)N1	i	10	-4	3	-6
O=c1[nH]c(O)c(/C=C2/C=CC(c3cc(Cl)ccc3Cl)=N2)c(=O)[nH]1	i	-11	-2	92*	1
C=C1C(=O)O[C@@H]2C[C@@H](C)[C@@H]3C=CC(=O)[C@@]3(C)[C@@H](OC(=O)CC(=O)O[C@H]3[C@@H]4C(=C)C(=O)O[C@@H]4C[C@@H](C)[C@@H]4C=CC(=O)[C@]43C)[C@H]12	i	x	-5	8	99*
CC(=O)[C@H]1CC[C@H]2[C@@H]3CC[C@H]4C[C@H](O)CC[C@]4(C)[C@H]3C(=O)C[C@]12C	+	3	0	-2	6
O=C1NCN(c2ccccc2)C12CCN(C(c1cccc3ccccc13)c1nnnn1C1CCCC1)CC2 (stereo not drawn)	x	x	x	-2	3
CN(C)CCNC(=O)c1cccn(Cc2cccc(C(F)(F)F)c2)c1=O	+	-11	-1	1	-4
Cc1cccc(N2C(=O)NC(=O)/C(=C\c3cccn3-c3ccc(Cl)cc3)C2=O)c1	i	3	13	73*	30*
Cc1cc(C=C2C(=O)NC(=O)NC2=O)c(C)n1-c1cccnc1	i	12	-1	0	-3
COC(=O)C1=C(c2ccc3ccccc3c2)C[C@@H]2CC[C@H]1N2C(=O)NCc1ccco1	x	x	x	-3	2
Cc1ccc(C[n+]2c(-c3ccc(C)cc3)cc(-c3ccc(C)cc3)cc2-c2ccc(C)cc2)cc1	i	x	-8	-7	38*
C=C1C(=O)O[C@@H]2C[C@@H](C)[C@@H]3C4OC4C(=O)[C@@]3(C)[C@@H](O)[C@H]12 (stereo partly drawn)	i	x	-1	-3	48*
CN1CCN(c2ccc([N+](=O)[O-])c(Sc3nncn3C)c2)CC1	+	5	-5	-2	15
